PINK1 expr mod – changes PINK1 expression; PINK1 immunofluorescence, high-content cytometry, 24 h; Potency, µM (top dose mostly 76.6 µM), inactives show at the highest dose activation (PINK1 increase), actives largely listed as activators; 0.2% of 410,000 active; AID 624263; active means well fitted activation curve with a large enough effect; inconclusive means small, poorly fitted or top-dose-only effect; cell line not stated here; further: potency means the concentration at half of the fitted maximal effect; % of control where 0% means no effect; nearly all actives have a fitted effect of over 65% in size
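Fluorescence from anti-PINK1 antibody, together with nuclear and cell stains, was scanned on a laser-scanning cytometer. Before staining, stable-line cells were incubated 24 hours with compounds at 5 concentrations; primary antibody 12 h at 10 degrees C.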
ATXN2 expr inh – ATXN2 expression inhibition; HEK-293 ATXN2-luciferase reporter, luminescence, 24 h; Potency, µM (doses to about 57 µM), without a hit: at the top dose activity change, negative = inhibition, usual class: inhibitors; 0.72% of 360,000 active; AID 1745845; further: potency means the concentration at half of the fitted maximal effect; on the % scale 0 is the no-effect control and ±100 the full control effect; nearly all actives have a fitted effect of over 55% in size
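qHTS (up to 57 uM final) was run with 24 h compound exposure of reporter cells at 37 °C. Each well was multiplexed: SteadyGlo luminescence measured ATXN2-luciferase expression after a fluorogenic Gly-Phe-AFC viability readout (25 uM final).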
MCF10A rereplic – DNA re-replication induction in MCF 10a cells; MCF 10A DNA re-replication, Hoechst nuclear intensity, 48 h; Potency, µM (highest dose often 46.1 µM), for the others: at the highest dose activity, positive = re-replication, actives largely listed as activators; 2.9% of 350,000 active; AID 624296; further: potency means the concentration at half of the fitted maximal effect; % of control where 0% means no effect; nearly all actives have a fitted effect of over 50% in size
IL-1B inflam inh – blocks inflammasome-driven IL-1 beta release | THP-1 LPS/ATP IL-1B secretion, AlphaLISA, 16 h; active compounds read low | 4.7% of 360,000 active | activity change, % at 57.5 µM; in the data active means activity change below about -50%; inconclusive means mostly about -30% to -49%; further: on the % scale 0 is the no-effect control and ±100 the full control effect
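THP-1 cells pretreated 1 hr with compounds (up to 57.5 uM final), then stimulated with LPS (250 ng/mL final) plus ATP (1.25 mM final); secreted IL-1B measured by AlphaLISA after 16 hr, decreased signal indicating inhibition.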
SW480 rerep – DNA re-replication induction in SW480 cells. 1.8% of 340,000 active. SW480 DNA re-replication, Hoechst DNA content imaging, 48 h. Potency, µM (top dose mostly 46.1 µM), for inactives: at the highest dose re-replication activation, hits mostly activators; further: potency means the concentration at half of the fitted maximal effect; % of control where 0% means no effect; nearly all actives have a fitted effect of over 55% in size
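SW480 cells exposed to compounds for 48 hr at 37 C, 5% CO2, then Hoechst-stained 40 min. Nuclear DNA content imaged by fluorescence scanning (405 nm excitation, 500-530 nm emission); re-replication scored as increased high-intensity nuclei.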
S2 tox – cell viability loss in ATXN counter-screen. S2 cells (HEK-293 line with an ATXN2-luciferase reporter) viability, CellTiter-Fluor protease fluorescence, 24 h. Potency, µM (doses to about 56.7 µM), usual class: cytotoxic. 0.49% of 400,000 active. AID 651635; further: potency means the concentration at half of the fitted maximal effect; nearly all actives have a fitted effect of over 40% in size
Starred values were filed as active, the others as inactive; i = inactive; u = inconclusive; x = no result given; ! = not confirmed by another sample; [ ] = remark or other dose. The list is not random: actives were taken first. Their share in the collection is about 7.1%. Unless noted, the call rests on the fitted dose curve; in most records, active means well fitted curve in the direction sought with a large enough effect; inconclusive means small, poorly fitted or top-dose-only effect, or another doubt; inactive means no such curve, though single readings can be large; an effect the other way counts as inactive or inconclusive.

SMILES	PINK1 expr mod	ATXN2 expr inh	MCF10A rereplic	IL-1B inflam inh	SW480 rerep	S2 tox
Nc1ncnc2c1nc(-c1ccccc1)n2C1OC(CO)C(O)C1O (centres undefined)	0%	9%	x	-50*	x	i
COc1cc(NC(=O)C2CC(c3cccc(OC)c3OC)=NO2)cc(OC)c1OC (centres undefined)	21%[38.3 µM]	-34%	16µM*	-18	u	u
CCOC(=O)c1cc(C#N)c(Oc2ccccc2)nc1-c1ccccc1	-2%	-11%	20%	10	-1%	u
Cc1cc(C)nc(Sc2ncnc3sc4c(c23)CCC4)n1	-5%	1%	-182%[0.0737 µM]	-13	13µM*	i
COc1cc(/C=N\NC(=O)C2COc3ccccc3O2)cc(OC)c1O (centres undefined)	2%	6%	0%	-71*	-5%	i
Cc1cc(NCc2ccccn2)n2nc(C)c(-c3ccccc3)c2n1	6%	u	6%	-15	u	u
CCc1nc2ccccc2n(CCOCCn2c(=O)c(CC)nc3ccccc32)c1=O	10µM*	4%	-4%	-5	-5%	i
O=C(Nc1nc(-c2ccccc2)cs1)c1cccs1	3%	62%	17%	-72*	6%	i
COc1ccc(NC(=O)c2sc3nc4c(cc3c2N)CN(C(C)C)CC4)c(OC)c1	0%	u	x	x	x	u
CC(=NNC1=NCCN1)c1cnn(C2=NCCN2)c1C	0%	8%	x	5	x	i
O=C(Cc1ccccc1)N/N=C/c1cc(Br)cc(Br)c1O	0%	u	7.3µM*	135	4.1µM*	i
O=C(Nc1cccc2c1C(=O)NC2=O)c1ccccc1[N+](=O)[O-]	4%	-14%	18%	-14	21µM*	x
Cc1ccc(C)c(NC(=O)Cn2c(=O)ccc3cc(S(=O)(=O)N4CCCC4)ccc32)c1	-2%	5%	x	x	x	i
CCS(=O)(=O)c1ccc(C(=O)Nc2ccccc2)c(Cl)c1Cl	1%	2%	-4%	-23	-2%	i
O=C1CCCN2N=C(SCC(=O)Nc3ccc([N+](=O)[O-])cc3)SC2=N1	6%	-7%	5.2µM*	0	2.9µM*	i
CCOC(=O)C1CCN(C(=O)COC(=O)/C=C/c2ccccc2)CC1	1%	-12%	3%	u	7.3µM*	i
CC(C)NCC(O)(c1ccc(Cl)cc1)c1ccc(Cl)cc1	10%	-30%	7%	-84*	16%	i
Cc1cc(F)ccc1S(=O)(=O)Nc1nc2ccccc2nc1Cl	0%	-1%	148%	-51*	19%	i
CCOc1ccc(-c2nnc(SCC(=O)NCc3ccc(Cl)cc3)o2)cc1	-1%	9%	x	x	x	i
CC(=O)Oc1oc(-c2ccccc2)nc1/C=N/c1ccccn1	-4%[38.3 µM]	-10%	0%	-101*	0%	i
CCCCNc1ccc(C(F)(F)F)cc1S(=O)(=O)NCCc1ccc(F)cc1	2%	0%	u	-63*	9%	u
CN(C)c1ccc(CNC(=O)c2ccccc2NC(=O)c2nsc3ccccc23)cc1	0%	8%	x	x	x	i
Cc1onc(-c2ccccc2)c1C(=O)Nc1ccccc1N1CCOCC1	1%	0%	-1%	18	2%	i
O=C(Nc1ccccc1N1CCCCC1)c1ccc(Cl)c([N+](=O)[O-])c1	-2%	-21%	u	x	8%	i
CCOc1ccc(C(c2c(NC(=O)c3ccccc3)sc(C)c2C)N2CCN(C)CC2)cc1 (centres undefined)	11%	0%	u	-62*	1%	u
SMILES	PINK1 expr mod	ATXN2 expr inh	MCF10A rereplic	IL-1B inflam inh	SW480 rerep	S2 tox
COC(=O)NNS(=O)(=O)c1ccc(C)cc1	1%	-3%	0%	5	26µM*	i
CC(C)N1C(=O)S/C(=C/c2ccc(Sc3nc4ccccc4[nH]3)o2)C1=O	u	u	u	-79*	u	i
N#C/C(=C\c1ccc(Cl)c([N+](=O)[O-])c1)c1ccccn1	-1%	-37%	u	-97*	u	i
CCCCOC(=O)c1ccc(NC(=O)c2cc3c(=O)n4cccc(C)c4nc3n2C)cc1	3%	x	x	x	x	x
Cc1ccc2nc(N3CC(=O)Nc4ccccc43)nc(-c3ccccc3)c2c1	13%	-18%	3.3µM*	30	18µM*	i
CC(C)CN1C(=O)CSCC1(C)C(=O)Nc1ccc2c(c1)OCCO2 (centres undefined)	x	x	x	-16	x	x
O=c1cc(-c2ccco2)oc2c1ccc1ccccc12	-1%	-9%	9%	-22	1%	i
N#Cc1c(Nc2ccccc2)[n+]([O-])c2ccc(Cl)cc2[n+]1[O-]	11%	u	16%	-20	2.9µM*	u
Cc1ccc(CNC(=O)c2cc3c(=O)n(C)c4ccccc4c3n2C)cc1	5%	-4%	-4%	-1	-4%	i
CCC(CO)Nc1ccn2nc(-c3ccccc3)cc2n1 (centres undefined)	1%	81%	x	24	x	i
CCCCNc1c(-c2ccc(OC)c(SC(C)CC)c2)nc2ccc(C)cn12 (centres undefined)	u	13µM*!	u	-100*!	13%[9.22 µM]	11µM*
CCCCNC(=O)C1CCC(Cn2c(=O)c3sccc3n(CC(=O)Nc3ccccc3)c2=O)CC1 (centres undefined)	-1%	13%	x	x	x	i
CC(=O)Nc1cccc(NC(=O)C(=O)c2cn(CC(=O)N3CCCC3)c3ccccc23)c1	5%	x	x	-2	x	i
Cc1cccc(CNC(=O)c2cnn(-c3nccc(-c4ccccc4F)n3)c2C)n1	-1%	x	x	x	x	i
O=C(Nc1ccc(Cl)cc1)c1cc2c(cc1O)[nH]c1ccccc12	u	u	4.6µM*	-95*	2%	u
CC1=C(C(=O)Nc2ccccc2)C(c2ccccn2)n2nc(SCc3ccccc3Cl)nc2N1 (centres undefined)	6%	-6%	x	x	x	i
O=C(N/N=C/c1ccco1)c1ccc(NC(=O)c2ccccc2Cl)cc1	8%	-4%	0%	-16	-127%	i
O=C(N/N=C/c1ccc(Cl)c([N+](=O)[O-])c1)C1CC1	2%	4%	9%	-50*	-8%	i
CCOc1ccc(NC(=O)CSc2nnc(CC)c(CC)n2)cc1	1%	x	x	x	x	x
CCCCNc1c(-c2ccc(OC)c(SC(C)CC)c2)nc2ccc(Cl)cn12 (centres undefined)	26%	-20%	21µM*	-66*	11%	u
COc1ccccc1CNC(=O)C(=O)NCC1OCCN1S(=O)(=O)c1ccc(Br)cc1 (centres undefined)	0%	-6%	0%	i	23µM*	i
